This is part of a sample that, as a whole, favours compounds with a hit. Of some 79,000 tested, about 15% had one in any assay. The source made the active and inactive calls. No stated cut-off is given here; in the data, active means growth inhibition above about 70%; inactive means the rest.
How the values were obtained:
[1] = NCI Yeast Anticancer Drug Screen. Data for the rad50 strain (AID 155);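 further: 0% = growth of vehicle-only cultures of the same strain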; conditions: S. cerevisiae rad50 strain growth inhibition; at 50.0 µM; hits give high values
In short: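 A DNA repair-deficient yeast mutant serves as the test organism; compound-induced growth inhibition is calculated against vehicle-treated cells.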

[2] = NCI Yeast Anticancer Drug Screen. Data for the mec2-1 strain (AID 157); conditions: S. cerevisiae mec2-1 strain, at 50.0 µM, hits give high values
In short: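 Cells of the genetically defined mec2-1 yeast strain are incubated with test compound. Inhibition of growth is calculated against vehicle-treated controls.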

[3] = NCI Yeast Anticancer Drug Screen. Data for the sgs1 mgt1 strain (AID 161);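 further: 0% = growth of cultures given vehicle only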; conditions: S. cerevisiae sgs1 mgt1 strain, at 50.0 µM, hits give high values
In short: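 Test agents were incubated with a DNA-repair-mutant yeast strain. Growth was then read and compared against vehicle-treated controls.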

[4] = NCI Yeast Anticancer Drug Screen. Data for the cln2 rad14 strain (AID 165);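 further: 0% = growth equal to vehicle treated cultures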; conditions: S. cerevisiae cln2 rad14 strain, at 50.0 µM, hits give high values
In short: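 The screen exposed genetically defined yeast (cln2 rad14) to test compounds and scored growth inhibition relative to vehicle-treated controls.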

[5] = NCI Yeast Anticancer Drug Screen. Data for the bub3 strain (AID 167); conditions: S. cerevisiae bub3 mutant strain, at 50.0 µM, hits give high values
In short: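 Inhibition values come from growth of compound-treated mutant yeast normalised to vehicle-treated controls.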

[6] = NCI Yeast Anticancer Drug Screen. Data for the mlh1 rad18 strain (AID 175); conditions: S. cerevisiae mlh1 rad18 strain growth inhibition; at 50.0 µM; hits give high values
In short: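 Compound-treated yeast growth, normalised to vehicle controls. Strain bears defined DNA repair mutations.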

Measured: growth inhibition

O=c1[nH]c(=O)n(COCc2ccccc2)c2ccc(Br)cc12
inactive: [1] -7.55% | [2] -9.5% | [3] -2.75% | [4] -20.4% | [5] -6.95% | [6] -61.5%

Nc1cc(OCc2ccccc2)ncn1
inactive: [1] 10.6% | [2] 11% | [3] 3.75% | [4] -11.6% | [5] -1.05% | [6] 20.9%

COc1ccc(/C=N/NC(=O)c2ccccc2OC)cc1
inactive: [1] 1.85% | [2] 19.6% | [3] 29.9% | [4] -11.5% | [5] -10.8% | [6] 36.1%

CCCCn1c(CCC)nc([N+](=O)[O-])c1Sc1ncn[nH]1
inactive: [1] -4.15% | [2] 6.15% | [3] -28.4% | [4] -1% | [5] -20.2% | [6] 8.6%

CCCNC(=O)c1ccc(Cl)cc1Cl
inactive: [1] 29.8% | [2] 7.85% | [3] 18.4% | [4] -12.2% | [5] -12.5% | [6] 27.1%

S=C(S)OC1CCCCC1.[Zn+2]
inactive: [1] -14.9% | [2] -15.8% | [3] -22.2% | [4] -50.9% | [5] -24.8% | [6] -12.2%

O=C(/C=C\c1ccccc1)c1ccc(-c2cccc(-c3ccccc3)c2)cc1
inactive: [1] -8.55% | [2] 7.95% | [3] 7.5% | [4] -17.4% | [5] -3.15% | [6] -11.1%

O=C1C2C3CCC(C3)C2N1Cc1ccccc1 (stereo unspecified)
inactive: [1] 5.8% | [2] -1.65% | [3] -2.15% | [4] -27.2% | [5] 13.6% | [6] -14.8%

CC(C)(c1ccc(O)c(Cl)c1)c1cc(Cl)c(O)c(S(=O)(=O)O)c1
inactive: [1] 10.8% | [2] 4.8% | [3] 27.2% | [4] 22.3% | [5] 1.15% | [6] -11.2%

Cc1nc(C)c(C(=O)NNC(=O)C[n+]2ccccc2)cc1C(=O)NNC(=O)C[n+]1ccccc1
inactive: [1] -27.6% | [2] -4.15% | [3] -11.4% | [4] 11.7% | [5] -12.4% | [6] -25.1%

Nc1c(S(=O)(=O)O)ccc2c1C(=O)c1ccccc1C2=O
inactive: [1] 27.9% | [2] 24.2% | [3] 34% | [4] 6.5% | [5] 49.1% | [6] 16.4%

Cc1cc(=O)cc(-c2ccccc2)[nH]1
inactive: [1] -32.5% | [2] -11.3% | [3] -12.5% | [4] -37.3% | [5] -2.5% | [6] 6.55%

COc1cc2c(c(OC)c1OC)-c1cccc(=O)cc1C(NC(C)=O)CC2 (stereo unspecified)
inactive: [1] -3.65% | [2] -14.2% | [3] -3.35% | [4] 8.9% | [5] -2.2% | [6] 21.1%

CCOC(=O)COc1cc2c(cc1C(C)c1ccc(OCc3ccccc3)c(OC)c1)OCO2 (stereo unspecified)
inactive: [1] -0.95% | [2] -7.55% | [3] -9.7% | [4] 10.6% | [5] -7.4% | [6] -6.3%

CC1(C)CC([N+](C)(C)CCCCCC[N+](C)(C)C2CC(C)(C)N(O)C(C)(C)C2)CC(C)(C)N1O
inactive: [1] 3.6% | [2] 0.45% | [3] 14.9% | [4] -4.3% | [5] -3% | [6] 12.5%

CCOC(=O)/C(Cc1cc(=O)n(C)c2ccccc12)=N\Nc1ccccc1
inactive: [1] 2.85% | [2] -12.2% | [3] 2.6% | [4] -4.6% | [5] 10.6% | [6] -6.75%

CC(=O)Nc1ccc(S(=O)(=O)Nc2cccc3ccccc23)cc1
inactive: [1] 23.2% | [2] 7.4% | [3] 18.6% | [4] 42.8% | [5] 57.6% | [6] 21.6%

COc1ccc(C2CC(=O)Oc3ccccc3O2)cc1 (stereo unspecified)
inactive: [1] 39% | [2] 16.4% | [3] 32.2% | [4] 27.9% | [5] 23.6% | [6] 38.1%

CC(C)(Br)CS(=O)(=O)c1ccccc1
inactive: [1] 38.1% | [2] 5.85% | [3] 29.1% | [4] -20.2% | [5] 14.1% | [6] 29.5%

C#CC(C)(CC)OC(C)=O (stereo unspecified)
inactive: [1] 44.3% | [2] -16.4% | [3] 7.6% | [4] -23% | [5] 19.9% | [6] 20.3%

CCCCC1NC(=O)OC1=O (stereo unspecified)
inactive: [1] -23.6% | [2] -31.4% | [3] -11.2% | [4] 1.9% | [5] -20.2% | [6] -33.4%

N=C(N)SC1CC2CC1C1C=CCC21 (stereo unspecified)
inactive: [1] 6.65% | [2] -6.6% | [3] 16.4% | [4] -19.1% | [5] 9.05% | [6] 16.2%

CCCCCc1[nH]c(=O)[nH]c(=O)c1S(=O)(=O)N1CCCCC1
inactive: [1] 0.15% | [2] 28.4% | [3] 18.7% | [4] 3.4% | [5] 25.9% | [6] 18.2%

COc1cc([C@@H]2c3cc4c(cc3[C@H](OC(=O)CCCC(=O)O)[C@H]3COC(=O)[C@H]23)OCO4)cc(OC)c1OC
inactive: [1] 26.2% | [2] 23.2% | [3] 38.5% | [4] 32.3% | [5] 10.9% | [6] 33.6%

CCCCCCCCCCCCCCCC[N+](C)(C)CCN=[N+]=[N-]
active: [1] 99.4% | [2] 99.7% | [3] 99.7% | [4] 99.2% | [5] 99.5% | [6] 99.5%

CCCC(=O)N(CC)CC
inactive: [1] 11.2% | [2] -8.6% | [3] -0.8% | [4] -15% | [5] 0% | [6] -20.9%

c1ccc2cc(CCc3cc4ccccc4cn3)ncc2c1
inactive: [1] 10.2% | [2] 11.4% | [3] 7% | [4] -16.1% | [5] 24.4% | [6] 25.6%

NC(=O)c1ncn(C2OC(CO)C(O)C2O)c1NC=O (stereo unspecified)
inactive: [1] 1.95% | [2] -3.9% | [3] -2.25% | [4] 7.6% | [5] 9.85% | [6] 17.9%

O=C(CCN1C(=O)c2ccccc2C1=O)c1cnc[nH]1
inactive: [1] 13.8% | [2] 16.9% | [3] 13.4% | [4] -4.5% | [5] 2.6% | [6] 10.4%

Cc1cc(Cl)c(Cl)cc1Cl
inactive: [1] 13% | [2] 5.7% | [3] -6.5% | [4] -4% | [5] -6.35% | [6] 2.3%

CC1SC(=S)NC1=O (stereo unspecified)
inactive: [1] -16% | [2] -2.1% | [3] -10.8% | [4] -2% | [5] -10.9% | [6] -0.8%

COc1ccc(-c2cc(-c3ccc(OC)cc3)cc(-c3ccc(OC)cc3)c2)cc1
inactive: [1] -19.5% | [2] -22.8% | [3] -14.9% | [4] -27.8% | [5] -14% | [6] -16.6%

COc1cc(Nc2nc3ccc(C(F)(F)F)cc3nc2-c2ccccc2)cc(OC)c1OC
inactive: [1] 0.05% | [2] 4.2% | [3] -36% | [4] -12.2% | [5] -9.3% | [6] -22.9%

Cc1ccc(C(c2ccc(C)c(C)c2)C(O)C(O)C(O)C(O)CO)cc1C (stereo unspecified)
inactive: [1] -4.8% | [2] -2.6% | [3] -2.9% | [4] 1.6% | [5] -6.05% | [6] -18.4%

C(=Nc1cccc2ccccc12)Nc1cccc2ccccc12
inactive: [1] -10.9% | [2] -38.7% | [3] -5.8% | [4] -6.7% | [5] -48.8% | [6] 1.25%

Cc1ccccc1NC(=O)CC(=O)n1nc(-c2ccccc2)c(N=Nc2ccc([N+](=O)[O-])cc2)c1-c1ccccc1
inactive: [1] 46.4% | [2] 10.4% | [3] 56% | [4] 30.9% | [5] 52.8% | [6] 42.9%

O=C(Nc1cccc2ccccc12)Oc1ccc(Br)cc1Br
active: [1] 84.1% | [2] 71.2% | [3] 93.3% | [6] 92.7%
inactive: [4] 30.2% | [5] 54.1%

NNS(=O)(=O)c1cccc(S(=O)(=O)NN)c1
inactive: [1] -13.9% | [2] 12.3% | [3] -3.2% | [4] -4.25% | [5] 5.35% | [6] 5.3%

C/C=C(\C)C(=O)OCC1=CCC2CCC(O)N12 (stereo unspecified)
inactive: [1] 5.75% | [2] 0.05% | [3] 0.1% | [4] 6.05% | [5] 10.1% | [6] 8.55%

[C-]#[N+]C(=C\c1ccc(O)cc1)/C(=C/c1ccc(O)cc1)[N+]#[C-]
active: [1] 97.8% | [2] 98% | [3] 97.8% | [4] 96% | [5] 98.1% | [6] 98.2%

C=C(C)C1CCC2(C=O)CCC3(C)C(CCC4C5(C)CCC(O)C(C)(C)C5CCC43C)C12 (stereo unspecified)
inactive: [1] 25.9% | [2] 37% | [3] 25.1% | [4] 15.8% | [5] 26% | [6] 20.8%

Source: PubChem BioAssay (NCI)
